PubChem BioAssay (NCI)
Compounds without any hit were thinned out: in the full panel of roughly 83,000, 20% have a hit.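 Testing used 96-well plates and a 48-hour single-concentration exposure. Example: -40 means 40% of the starting cells died.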 A number with no mark means an inactive call. Activity calls are given as the source filed them. How the source made its calls: active means growth percent below 10; inactive means the rest.

What was measured:
Experiment in all cases: NCI-60 one-dose screen, 48 h (100 = growth as untreated, 0 = no growth, -100 = all killed)
Details in all cases: 10 µM unless noted
[1] = system: K-562 leukemia
[2] = system: MALME-3M melanoma
[3] = system: MDA-MB-231 breast
[4] = system: RXF 393 renal
[5] = system: SF-268 CNS
[6] = system: SF-295 CNS
[7] = system: SF-539 CNS
[8] = system: UACC-257 melanoma
[9] = system: M14 melanoma
[10] = system: HCT-15 colon
[11] = system: HT29 colon
[12] = system: SNB-75 CNS
[13] = system: SNB-19 CNS
[14] = system: U251 CNS
[15] = system: PC-3 prostate
[16] = system: SK-MEL-5 melanoma
[17] = system: UACC-62 melanoma
[18] = system: LOX IMVI melanoma
[19] = system: SK-MEL-28 melanoma
[20] = system: DU-145 prostate

| Structure (SMILES) | growth [1] | growth [2] | growth [3] | growth [4] | growth [5] | growth [6] | growth [7] | growth [8] | growth [9] | growth [10] | growth [11] | growth [12] | growth [13] | growth [14] | growth [15] | growth [16] | growth [17] | growth [18] | growth [19] | growth [20] |
| --- | --- | --- | --- | --- | --- | --- | --- | --- | --- | --- | --- | --- | --- | --- | --- | --- | --- | --- | --- | --- |
| CCOC(=O)C(=CNc1ccccc1[N+](=O)[O-])C(=O)OCC | 96.7% | 115% | 98.6% | 104% | 105% | 98.6% | 97.7% | 94.2% | 118% | 108% | 92.6% | 97% | 91.2% | 92.6% | 95.7% | 86.4% | 84.4% | 99.9% | 102% | – |
| Cc1ccc(NC(=O)C(Cl)Cl)cc1 | 106% | 92.7% | 99.1% | 119% | 105% | 97.8% | 98.4% | 92% | 109% | 105% | 92.7% | 101% | 101% | 94.7% | 91.8% | 99.4% | 98.6% | 99.6% | 98.2% | – |
| CN(CCC(=O)/C(=C\c1ccccc1)c1ccc(Cl)cc1)Cc1ccccc1 | 22.7% | 18% | 13% | -29.3% (active) | 5.31% (active) | 25.7% | -8.26% (active) | 53.5% | 37.9% | 2.09% (active) | 9.63% (active) | 60.3% | 23% | -10.3% (active) | 45% | 58.7% | -36.6% (active) | -58.3% (active) | 9.17% (active) | – |
| CN(C)c1cnccn1 | – | 127% | 72.4% | 94.5% | 91.6% | 122% | 86.5% | 95.3% | 97.5% | 87.6% | 104% | 96.6% | 101% | 78.4% | 88.6% | 96.1% | 98.6% | 84.3% | – | – |
| CCCCCCCCc1cc[n+](CC(=O)c2ccc(Br)cc2)cc1 | – | -25.4% (active) | 13.8% | -24% (active) | 52.5% | 34% | – | -61.2% (active) | – | 47% | -88.9% (active) | 50.5% | – | -85.2% (active) | 10.2% | -93.5% (active) | -32.9% (active) | -84.8% (active) | 32.9% | 37% |
| Cc1cc(C)on1 | 102% | 112% | 104% | 101% | – | 115% | 103% | 91.6% | – | 105% | 107% | 101% | 102% | 98.9% | 89.9% | 99.6% | 110% | 102% | 101% | – |
| O=c1[nH]c(NCc2nnnn2-c2ccc(Br)cc2)nc2sc3c(c12)CCCC3 | – | 112% | 92.4% | 103% | 98.7% | 92.1% | 95.9% | 96% | – | 98% | 95.5% | 93.2% | – | 83.8% | 84.4% | 99.5% | 87.1% | 95.8% | 112% | 106% |
| CCN(CC)CCCNC(=O)c1ccc(N)cc1O | 12.3% | 91.2% | 94.6% | 91.3% | 93.8% | 99.7% | 98.4% | 99.3% | 94.5% | 96.1% | 103% | 113% | 106% | 99% | 94.2% | 95.4% | 97.9% | 90.6% | 100% | – |
| Cn1ccc(Cc2cnc(N)s2)n1 | – | 100% | 104% | 107% | 100% | 107% | 99.5% | 81.7% | – | 104% | 97.5% | 93.3% | – | 97.5% | 98.8% | 101% | 100% | 103% | 106% | 110% |
| Cc1ccc(-n2nnc(C3=NCCc4c3[nH]c3ccc(Cl)cc43)c2C)cc1 | – | 98.3% | 80.4% | 102% | 80.6% | 70.6% | 92.9% | 57.9% | – | 65.8% | 74.4% | 103% | 83.3% | 80% | 62.1% | 79.1% | 30.5% | 63% | 100% | 87.3% |
| CN(C)CCC(O)(Cc1ccccc1)c1ccccc1 (stereo not drawn) | 103% | 114% | 108% | 117% | – | 103% | 103% | 111% | – | 108% | 103% | 102% | 112% | – | 92.9% | 108% | 117% | 99.2% | 112% | – |
| O=C1c2ccccc2C2(c3ccc(O)cc3)c3ccccc3Oc3cccc1c32 (stereo not drawn) | 19.8% | 66.4% | 21.8% | 11% | 40.3% | 21.3% | -1.29% (active) | 48% | 0.454% (active) | 25.9% | 7.07% (active) | 42.2% | 35.6% | 15.5% | 21.6% | 16.9% | 30.8% | 28.3% | 51.9% | – |
| O=c1oc2ccc(Cl)cc2cc1-c1cs/c(=N/N=C\c2ccc(Cl)cc2)n1/N=C/c1ccc(Cl)cc1 | – | 98.9% | 101% | 113% | 104% | 108% | 107% | 95.1% | – | 105% | 91.8% | 123% | 98.4% | 102% | 99.4% | 104% | 93.8% | 110% | 110% | 108% |
| Cc1ccc(NSc2ccccc2[N+](=O)[O-])cc1 | 16.9% | 44.9% | 53.7% | -6.02% (active) | 48.7% | 11.4% | -12.3% (active) | 58.1% | 7.95% (active) | 27% | 5.05% (active) | 10.1% | 38.1% | 21.1% | 18% | 13.6% | 28.6% | 35% | 63.7% | – |
| N#Cc1c(N)nc2c(nnn2-c2cccc(C(F)(F)F)c2)c1N | – | 121% | 78.3% | 92.7% | 91.9% | 95.6% | 96.9% | 103% | – | 86.3% | 86% | 82.6% | 93.1% | 85.2% | 86.8% | 87.9% | 88.5% | 94.7% | 111% | 99% |
